The whole screen tested about 360,000 compounds, of which about 290 (0.081%) were called active. Where a call stands in place of a potency, no number is given. This is one part of a sample in which actives are shown more often than they occur. Calls come from the whole dose curve; as a rule, active = well fitted activation curve with a large enough effect; inconclusive = small, poorly fitted or top-dose-only effect; inactive = no such curve, though single readings can be large or run the other way.
Each compound was assayed against Rap guanine nucleotide exchange factor 4 (Homo sapiens) (UniProt Q8WZA2) (assay: qHTS for Agonist of cAMP-regulated guanine nucleotide exchange factor 4 (EPAC2): primary screen). Conditions: biochemical qHTS; Potency: EPAC2 activation; series mostly up to 154 µM.
Sequence of Rap guanine nucleotide exchange factor 4 (Homo sapiens) (Q8WZA2 whole entry, looked up): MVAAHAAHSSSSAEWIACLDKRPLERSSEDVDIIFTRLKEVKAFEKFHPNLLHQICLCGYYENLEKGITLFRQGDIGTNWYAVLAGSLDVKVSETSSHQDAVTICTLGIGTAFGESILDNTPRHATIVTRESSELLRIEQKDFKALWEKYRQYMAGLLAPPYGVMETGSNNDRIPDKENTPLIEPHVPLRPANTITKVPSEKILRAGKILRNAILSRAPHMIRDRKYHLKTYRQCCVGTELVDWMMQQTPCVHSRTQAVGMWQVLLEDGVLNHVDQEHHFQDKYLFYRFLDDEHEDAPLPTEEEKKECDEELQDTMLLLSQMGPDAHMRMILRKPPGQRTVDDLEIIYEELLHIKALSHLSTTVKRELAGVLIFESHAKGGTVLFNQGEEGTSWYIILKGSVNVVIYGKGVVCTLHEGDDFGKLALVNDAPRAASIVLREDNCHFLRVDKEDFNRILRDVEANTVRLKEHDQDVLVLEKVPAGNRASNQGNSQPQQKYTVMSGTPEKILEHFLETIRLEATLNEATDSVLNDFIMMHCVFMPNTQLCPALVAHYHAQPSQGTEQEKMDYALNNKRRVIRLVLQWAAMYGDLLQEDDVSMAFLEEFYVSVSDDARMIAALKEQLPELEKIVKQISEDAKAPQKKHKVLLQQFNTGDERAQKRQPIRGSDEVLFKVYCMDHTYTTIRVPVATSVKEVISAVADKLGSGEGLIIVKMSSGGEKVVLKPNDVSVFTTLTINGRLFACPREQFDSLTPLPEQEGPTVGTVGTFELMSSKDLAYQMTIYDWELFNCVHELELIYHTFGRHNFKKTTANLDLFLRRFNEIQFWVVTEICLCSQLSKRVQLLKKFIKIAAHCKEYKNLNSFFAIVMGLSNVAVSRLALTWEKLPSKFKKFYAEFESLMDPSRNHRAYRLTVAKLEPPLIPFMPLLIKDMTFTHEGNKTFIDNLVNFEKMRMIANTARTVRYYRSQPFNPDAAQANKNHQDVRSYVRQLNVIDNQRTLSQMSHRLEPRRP
Description: In multi-cellular eukaryotic organisms, the effects of cAMP are transduced by two ubiquitously-expressed intracellular cAMP receptors, the classic protein kinase A/cAMP-dependent protein kinase (PKA/cAPK) and the more recently discovered exchange protein directly activated by cAMP/cAMP-regulated guanine nucleotide exchange factor (EPAC/cAMP-GEF). Both PKA and EPAC are ubiquitously expressed in all tissues, and an increase in intracellular cAMP levels will lead to the activation of both PKA and EPAC. Therefore, careful dissections of the individual role and relative contribution of EPAC and PKA within the overall cAMP signaling in various model systems are critical for further elucidating the mechanism of cAMP signaling. To date no EPAC-specific antagonists and agonist, as well as isoform-specific agonists have been reported, and developing EPAC-specific pharmacological probes to determine the physiological functions that EPAC play in the overall cAMP-mediated signaling remains a major challenge within the research field. Furthermore, identified regulators of EPAC may lead to new mechanism-based therapeutic strategies specifically targeting the EPAC / cAMP-signaling components as EPAC has been implicated to play important roles in major human pathological conditions such as diabetes, heart disease, and cancer.
This qHTS will be used to screen the Molecular Libraries Small Molecule Repository (MLSMR) as a concentration-titration series using the NCGC unique quantitative screening (qHTS) platform to find activators for EPAC2. In addition, this assay will also be used as a counterscreen for the EPAC1 qHTS. This fluorescent based assay is developed and validated for EPAC2 that measures exchange using EPAC effector Rap1 complex with BODIPY-GDP, a GDP analog with a tethered fluorophores. Activators are identified by monitoring the change in fluorescence signal as the exchanged free BODIPY-GDP has a reduced fluorescence compared to Rap1-bound BODIPY-GDP. […] in signal (activation) is the desired outcome for the EPAC2 agonist while no activity in this assay is desired for the EPAC1 agonist counterscreen.
[1] de Rooij, J., Zwartkruis, F. J., Verheijen, M. H., Cool, R. H., Nijman, S. M., Wittinghofer, A., and Bos, J.L. (1998) Nature 396, 474-477
[2] Kawasaki, H., Springett, G. M., Mochizuki, N., Toki, S., Nakaya, M., Matsuda, M., Housman, D. E., and Graybiel, A. M. (1998) Science 282, 2275-2279
NIH Chemical Genomics Center [NCGC]
NIH Molecular Libraries Probe Centers Network [MLPCN]
Assay Submitter (PI): Xiaodong Cheng, The University of Texas, Medical Branch
Briefly, three uL of reagents (100 nM EPAC2, 250 nM RAP1B-BODIPY-GDP, 50 uM GDP) were dispensed into a 1536-well Greiner black solid-bottom medium binding assay plate. Controls and test compounds (23 nL) were transferred to the plate via a Kalypsys pin tool equipped with a 1536-pin array. The plates were centrifuged at 1,000 rpm for 15 seconds followed by 5 minute incubation at room temperature. The assay plates were read at 5 minute intervals for 30 minutes in the ViewLux plate reader using 480nm excitation and 540nm emission filters. The results were normalized to the agonist positive control of 6.5 mM cAMP.
Note: nearly all actives have a fitted effect of over 50% in size.
Potency is the fitted concentration of half-maximal effect.

| Compound | Potency |
| --- | --- |
| CC1C(=O)OC2CCN3CC=C(COC(=O)C(C)(O)C1(C)O)C23 (stereo not given) | inactive |
| CCc1nc2ccccc2c(=O)n1-c1cccc(OC)c1 | inactive |
| CC(=O)c1ccc(OC(NC(=O)Cc2ccccc2)C(Cl)(Cl)Cl)cc1 (stereo not given) | inactive |
| CSC1=NP(=S)(SC)N(C)c2nc3n(c21)CCC3 (stereo not given) | inactive |
| COc1cccc(N2C(=O)NC(=O)/C(=C\c3cn(C)c4ccccc34)C2=O)c1 | 100 µM (active) |

From PubChem BioAssay AID720711 (National Center for Advancing Translational Sciences (NCATS), 2013)
